# Screens deposited in PubChem BioAssay by National Center for Advancing Translational Sciences (NCATS).
# TDP1 cell CPT: growth inhibition of DT40 Tdp1-/-;hTDP1 cells with camptothecin (screen for TDP1 inhibitors); Potency, µM (series often up to 46.2 µM), for inactives: at the top dose activity change, negative = growth inhibition, usual class: inhibitors; AID 686979; hit rate 12% among 420,000; chicken DT40 Tdp1-/-;hTDP1 cells + 20 nM CPT, ATP luminescence, 48 h; also: potency is read from the fitted curve at half-maximal effect; % is scaled to controls: 0 for no effect and ±100 for the full control effect; nearly all actives have a fitted effect of over 55% in size
#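 Cell growth measured by CellTiter-Glo luminescence after a minimum 48 h, 37 C compound exposure with 20 nM CPT in Tdp1-knockout DT40 cells stably expressing hTDP1, seeded 400/well; qHTS titration format.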
# TGFb SMAD3 inh: inhibitors of TGF-b signaling. HepG2 CAGA-GFP TGF-b/SMAD3 reporter, GFP fluorescence, 18 h; TGF-beta stimulated, 500 pg/mL final. Potency, µM (series often up to 46.1 µM), for the others: at the top dose activity, negative = inhibition, most hits filed as inhibitors. hit rate 1.2% among 410,000. AID 588855; also: potency is read from the fitted curve at half-maximal effect; % is scaled to controls: 0 for no effect and ±100 for the full control effect; nearly all actives have a fitted effect of over 65% in size
#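 Using HEPG2 CAGA-GFP reporter cells at 1000 cells/well, we pinned test compounds, stimulated with recombinant TGF-beta (500 pg/mL final) and measured total well GFP after 18 h.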
# TDP1 cell noCPT: qHTS for Inhibitors of human tyrosyl-DNA phosphodiesterase 1 (TDP1): qHTS in cells in absence of CPT; DT40 Tdp1-/- hTDP1 cells, no CPT, ATP luminescence, 48 h; Potency, µM (highest dose often 46.2 µM), inactives show at the top dose activity change, negative = growth inhibition, hits mostly inhibitors; hit rate 15% among 420,000; also: potency is read from the fitted curve at half-maximal effect; % is scaled to controls: 0 for no effect and ±100 for the full control effect; nearly all actives have a fitted effect of over 55% in size
#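 No-CPT arm: Tdp1-/-;hTDP1 DT40 cells (400/well) plus compounds, incubated ≥48 hr at 37 °C. Readout CellTiter-Glo luminescence.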
# HepG2 tox: HepG2 cytotoxicity, counter-screen for TGF-b inhibitors. HepG2 CAGA-GFP viability, ATP luminescence, 18 h. hit rate 0.76% among 410,000. AID 588856. Potency, µM (top dose mostly 46.1 µM), inactives show top-dose activity change, negative = cytotoxicity, hits mostly cytotoxic; also: potency is read from the fitted curve at half-maximal effect
#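 HepG2 CAGA-GFP cells (1000/well, DMEM with 1% FBS) received compound, then TGF-beta at 500 pg/mL final, and were incubated 18 hours at 37 degrees C. Viability was read by CellTiter-Glo luminescence. Media-only wells were set as complete cell-killing and DMSO as no toxicity.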
# IL-1B inflam inh: blocks inflammasome-driven IL-1 beta release | activity change, % at 57.5 µM | AID 743279 | hit rate 4.7% among 360,000 | THP-1 LPS/ATP IL-1B secretion, AlphaLISA, 16 h; hits give low values; in the data active = activity change below about -50%; inconclusive = mostly about -30% to -49%; also: % is scaled to controls: 0 for no effect and ±100 for the full control effect
#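 THP-1 cells pretreated 1 hr with compounds (up to 57.5 uM final), then stimulated with LPS (250 ng/mL final) plus ATP (1.25 mM final); secreted IL-1B measured by AlphaLISA after 16 hr, decreased signal indicating inhibition.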
# TDP1 inh: inhibitors of human tyrosyl-DNA phosphodiesterase TDP1. hit rate 0.28% among 350,000. Potency, µM (top dose mostly 130 µM), inactives show at the highest dose activity change, negative = inhibition, actives largely listed as inhibitors. Q9NUW8. AID 485290. recombinant TDP1, AlphaScreen DNA substrate cleavage; also: potency is read from the fitted curve at half-maximal effect; % is scaled to controls: 0 for no effect and ±100 for the full control effect; nearly all actives have a fitted effect of over 40% in size
# Target sequence (Q9NUW8 whole entry, looked up): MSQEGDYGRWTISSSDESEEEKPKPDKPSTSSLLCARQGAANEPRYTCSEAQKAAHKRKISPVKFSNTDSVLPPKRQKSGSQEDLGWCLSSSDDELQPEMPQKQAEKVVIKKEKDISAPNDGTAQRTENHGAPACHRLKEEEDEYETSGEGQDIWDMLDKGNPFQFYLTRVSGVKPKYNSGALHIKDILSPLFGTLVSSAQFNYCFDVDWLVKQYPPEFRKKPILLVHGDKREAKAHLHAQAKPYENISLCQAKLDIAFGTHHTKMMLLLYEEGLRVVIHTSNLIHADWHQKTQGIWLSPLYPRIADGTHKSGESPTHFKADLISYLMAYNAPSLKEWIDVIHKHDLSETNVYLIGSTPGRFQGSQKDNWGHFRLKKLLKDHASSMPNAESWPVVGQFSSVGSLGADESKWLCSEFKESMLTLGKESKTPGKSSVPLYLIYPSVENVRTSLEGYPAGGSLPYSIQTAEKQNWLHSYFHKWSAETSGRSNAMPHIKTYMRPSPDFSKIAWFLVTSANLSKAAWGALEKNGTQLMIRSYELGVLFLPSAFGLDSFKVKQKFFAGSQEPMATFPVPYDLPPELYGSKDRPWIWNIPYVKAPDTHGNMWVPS
#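 E. coli-derived human Tdp1, 1 nM final. Cpd preinc 15 min RT; substrate 15 nM final, 5 min RT; AS bead mix 10 ug/ml final, 10 min RT. Signal loss = tyrosine-FITC cleavage. No-enzyme wells = max signal.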
# Starred values were filed as active, the others as inactive; u = inconclusive; x = not tested or not shown; [ ] = remark or other dose. Shown are actives, neighbours in structure and some others; about 19% of the full set was active somewhere. Unless noted, calls follow the shape of the dose curve; as a rule, active = well fitted curve in the direction sought with a large enough effect; inconclusive = small, poorly fitted or top-dose-only effect, or another doubt; inactive = no such curve, though single readings can be large; an effect the other way counts as inactive or inconclusive.
SMILES,TDP1 cell CPT,TGFb SMAD3 inh,TDP1 cell noCPT,HepG2 tox,IL-1B inflam inh,TDP1 inh
CCOc1ccc(-c2n[nH]c(C)c2Oc2ccc(OC)cc2)c(O)c1,20.6µM*,u,10.3µM*,12.6µM*,-27.6,7.1%
COc1ccc(C(=O)N(c2ccc(OC)cc2)S(=O)(=O)c2ccc3c(c2)n(C)c(=O)n3C)cc1,u,1.2%,u,-17.2%,x,6.3%
Cc1cccn2c(=O)c3cc(C(=O)NCc4ccccc4)c(=N)n(CCOCCO)c3nc12,11.6µM*,-7.3%,25.9µM*,-12.6%,x,x
CCOC(=O)c1c(C)sc(-c2c(-c3ccc(OC)c(F)c3)[nH]c3c2c(=O)[nH]c(=O)n3C)c1O,16.4µM*,6.1%,16.4µM*,-3.3%,x,-1.6%
O=C(CSc1ccccc1)N1CCN(c2ccccn2)CC1,4.4%,-0.6%,u,-9.7%,-10.0,0.0%
c1ccc(-c2ccccc2OCCOCCN2CCOCC2)cc1,-17.5%,2.4%,-4.5%,5.2%,8.5,6.8%
COc1ccc2c(c1)cc1c(=O)n(CC(=O)NC(C)C)nc(C)n12,-6.4%,3.4%,-15.4%,-2.5%,x,0.0%
Cc1cccc(CC(C)NC(=O)c2cc(COc3ccc(C)c(C)c3)on2)n1 (configuration not stated),20.6µM*,u,20.6µM*,-30.1%,u,0.2%
CC(C)CCN1CCC(n2nccc2NC(=O)c2ccc3c(c2)OCO3)CC1,16.4%,11.6%,-8.9%,-1.0%,-66.9*,0.8%
Clc1ccc(N2O[C@H]3C=C[C@@H]2C3)nc1,20.6µM*,-21.3%,u,-33.8%,u,x
CN1CCN(C(=O)CN(C)S(=O)(=O)c2ccc(F)cc2)CC1,24.1%,-5.9%,25.1%,16.2%,8.5,x
COc1ccc2ccccc2c1CN1CCOc2ccc(CN3CCN(CCO)CC3)cc2C1,10.3%[9.04 µM],x,u,x,x,x
CCc1nn(C(C)C(=O)NCCN2CCN(c3cccc(C)c3C)CC2)c(=O)c2cc3occc3n12 (configuration not stated),u,u,16.4µM*,-29.2%,u,5.3%
Cc1cccc(NC(=O)Cn2c(=O)c3cccn3c3ccccc32)c1C,-1.4%,-0.3%,-6.0%,0.8%,x,2.6%
Cc1c(-n2cc(C(=O)c3cc(F)ccc3O)cc(C#N)c2=O)c(=O)n(-c2ccccc2)n1C,4.0%,33.3%,-9.6%,19.5%,-55.9*,8.6%
CCCC(=O)NC(c1ccc(N(C)C)cc1)c1ccc2cccnc2c1O (configuration not stated),0.651µM*,2.51µM*,0.92µM*,-52.0%,172.1,x
CCOC(=O)c1c(C)sc(-c2c(-c3ccc4c(c3)OCCO4)[nH]c3c2c(=O)n(C)c(=O)n3C)c1O,18.4µM*,10.1%,18.4µM*,-7.9%,x,-0.5%
O=C(C[n+]1ccncc1)c1ccc(Br)cc1,u,-12.6%,u,-37.5%,x,x
O=c1c(CO)cc(CO)cc(CO)c1O,0.5%,-5.1%,-29.1%,-17.5%,-22.9,x
CC(C)Cn1c(-c2cccs2)nc2ccccc21,16.4µM*,-43.8%,u,-13.1%,-11.7,3.6%
O=C(Nc1ccccc1)/C(=C/c1ccccc1)c1ccccc1,u,u,11.6µM*,2.9%,-9.2,5.8%
O=C(Nc1nc2c(s1)CCCC2)c1ccc(S(=O)(=O)N2CCCc3ccccc32)cc1,u,u,u,-9.6%,-0.9,8.2%
COc1cc(CNC[C@H]2O[C@@H](n3cnc(C(N)=O)n3)[C@H](O)[C@@H]2O)ccc1OCc1cccc(Cl)c1,-22.8%,-1.8%,-2.9%,-17.4%,-29.0,x
Cc1ccc2nc(/C(C#N)=C\c3cc(O)ccc3[N+](=O)[O-])[nH]c2c1,-7.5%,5.0%,-22.5%,-12.1%,3.0,6.2%
COc1cccc(C(C)(O)c2nc(-c3cccc(C#N)c3)cs2)c1 (configuration not stated),18.4µM*,-16.7%,13µM*,-6.7%,-23.9,x
SMILES,TDP1 cell CPT,TGFb SMAD3 inh,TDP1 cell noCPT,HepG2 tox,IL-1B inflam inh,TDP1 inh
COc1ccc(C2(c3ccc(O)cc3O)CC(c3ccccc3Cl)NC(=S)N2)cc1 (configuration not stated),u,u,u,-2.8%,-90.4*,9.2%
Cc1ccc(OCC(=O)Nc2ccc3nc(SCC(=O)N4CCCC4)sc3c2)cc1,u,0.0%,20.6µM*,-25.2%,x,-1.6%
Cc1cc([N+](=O)[O-])nn1CCCC(=O)Nc1sc2c(c1C(N)=O)CCCC2,u,0.2%,18.4µM*,-22.6%,u,1.1%
CC(NC(=O)c1cc(COc2ccc3ncccc3c2)on1)c1ccc(F)cc1 (configuration not stated),6.51µM*,-18.5%,3.66µM*,-27.7%,-16.4,x
COc1ccc(CN2C(=O)C(CC(=O)NCCc3ccccn3)CC(C(=O)N(C(C)C)C(C)C)=C2C)cc1 (configuration not stated),u,10.0%,u,-14.0%,12.0,x
COc1ccc(-c2c(C#N)c(SCC(=O)Nc3ccccc3C)nc(C)c2C(=O)Nc2ccccc2)cc1OC,-3.4%,-1.7%,-1.7%,-13.7%,x,-0.4%[12.3 µM]
CCCNC(=O)OC[C@@H]1O[C@H](CCO/N=C(\C)CCN2CCCCc3nc(C)c(C)cc32)C=C[C@@H]1Oc1ccc(OC)cc1,x,x,x,x,x,9.0%[21 µM]
Cc1ccc(SC(=O)c2c(C)noc2-c2cc(C)on2)cc1,18.4µM*,17.8µM*,9.2µM*,-60.5%,-64.5*,-5.2%
CC(=O)NC(c1ccc(Cl)cc1)c1ccc2cccnc2c1O (configuration not stated),4.11µM*,u,2.59µM*,-17.8%,83.2,x
O=C1c2ccccc2C2=Nc3ccccc3SC(c3cccc(F)c3)C12 (configuration not stated),16.4µM*,u,16.4µM*,-36.3%,-6.5,11.0%
c1ccc2c(N3CCCCCC3)nc(-c3ccncc3)nc2c1,u,-16.2%,23.1µM*,-34.6%,u,2.3%
COC/C=C/C1=CC2=CC(=O)C(C)(OC(=O)c3cnc4ccccc4n3)C(=O)C2=CN1c1ccccc1 (configuration not stated),u,-44.8%,16.4µM*,3.0%,21.0,4.0%[21 µM]
COc1ccccc1N1CCN(C(=O)c2cnc(N3CCCCC3)c3ccccc23)CC1,4.61µM*,u,3.66µM*,-25.8%,x,2.2%
C(=C\c1ccccc1)/CN1CCN(C(c2cc3ccccc3o2)c2nnnn2C2CCCCC2)CC1 (configuration not stated),18.4µM*,-4.1%,u,-3.5%,u,x
NC(c1ccccc1)c1csc(Nc2ccccn2)n1 (configuration not stated),u,u,20.6µM*,-37.6%,u,x
